Assay outcomes as filed in PubChem.
An excerpt weighted towards active compounds, which were near 2.3% of everything screened.
GLD-1 TGE inh – GLD-1/TGE RNA complex disruptors, primary screen, biochemical, fluorescence polarization. Female germline-specific tumor suppressor gld-1 (Caenorhabditis elegans), Q17339. purified GLD-1 + fluorescein TGE RNA. inhibition, % at 5.96 µM. actives 0.44% (n = 320,000). AID 2280, 2010;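 active = percent inhibition above a per-plate cutoff, the plate mean of test compounds plus 3 SD, cut at about 30% in these data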;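 note: 0% = DMSO wells with GLD-1 and probe and 100% = wells lacking GLD-1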
Target sequence (Q17339 whole entry, looked up): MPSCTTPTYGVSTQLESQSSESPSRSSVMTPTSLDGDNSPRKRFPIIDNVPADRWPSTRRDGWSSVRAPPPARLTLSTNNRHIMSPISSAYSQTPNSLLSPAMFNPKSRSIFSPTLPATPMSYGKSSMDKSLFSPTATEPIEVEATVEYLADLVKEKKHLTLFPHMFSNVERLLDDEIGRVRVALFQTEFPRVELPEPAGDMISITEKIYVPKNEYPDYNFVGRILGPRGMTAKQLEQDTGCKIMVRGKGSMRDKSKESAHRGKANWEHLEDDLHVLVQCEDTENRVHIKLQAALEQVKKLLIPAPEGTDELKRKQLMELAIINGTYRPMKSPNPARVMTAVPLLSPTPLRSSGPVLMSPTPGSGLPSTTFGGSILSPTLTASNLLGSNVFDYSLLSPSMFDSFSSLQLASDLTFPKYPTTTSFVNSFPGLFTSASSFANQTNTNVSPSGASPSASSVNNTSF
Mcl1 Bid PPI – Mcl-1/Bid binding inhibitors, primary screen, biochemical, TR-FRET, 1536-well. Induced myeloid leukemia cell differentiation protein Mcl-1 (Homo sapiens), Q07820. TR-FRET Mcl-1/Bid-Dy647 peptide binding. actives 0.97% (n = 220,000). inhibition, % at 21.7 µM;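 active = compounds that cut the binding signal by more than half at the single screening dose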;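 note: His-tagged Mcl-1 with europium anti-His antibody binding Bid BH3 peptide; 0% = Mcl-1 plus peptide wells and 100% = peptide-only wells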
MCL1-BIM inh – inhibitors of MCL1 binding to BIM-BH3, primary screen, biochemical, fluorescence polarization | actives 0.68% (n = 320,000) | inhibition, % at 10.9 µM | Induced myeloid leukemia cell differentiation protein Mcl-1 (Homo sapiens), Q07820 | GST-MCL1 / FITC-Bim-BH3 fluorescence polarization;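 active = inhibition above the mean inhibition of all tested compounds plus 3 SD, set per campaign, cut at about 40% in these data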;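 note: 0% = DMSO wells and 100% = unlabeled Bim-BH3 peptide control; higher means more loss of mP so more displacement of Bim peptide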
Mcl1-Noxa inh – Mcl-1/Noxa binding inhibitors, primary screen, biochemical, TR-FRET, 1536-well | actives 1.5% (n = 220,000) | inhibition, % at 21.7 µM | TR-FRET Mcl-1/Noxa peptide binding, 2 h | Induced myeloid leukemia cell differentiation protein Mcl-1 (Homo sapiens), Q07820;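 active = compounds that cut the protein-peptide binding signal by more than 50% relative to plate controls in a single-dose test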;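 note: His-tagged Mcl-1 with rhodamine Noxa BH3 peptide and terbium anti-His antibody; 0% = Mcl-1 plus Noxa peptide wells and 100% = peptide-only wells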
BCLXL inh – inhibitors of human Bcl-xL, primary screen, biochemical, fluorescence polarization, HTS | Bcl-2-like protein 1 (Homo sapiens), Q07817 | GST-Bcl-xL / FITC-Bim BH3 peptide fluorescence polarization | inhibition, % at 10.9 µM | actives 0.7% (n = 320,000);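 active = inhibition above the mean of all tested compounds plus 3 SD, cutoff set per campaign, cut at about 30% in these data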;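 note: 0% = DMSO wells and 100% = unlabeled Bim-BH3 peptide competitor; inhibitors lower millipolarization by displacing the labeled peptide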
Bim-Mcl-1 – inhibitors of Bim peptide binding to Mcl-1, primary screen, biochemical, bead-based flow cytometry, multiplex | Bim peptide-Mcl-1 binding | actives 0.1% (n = 190,000) | inhibition, % at 10 µM; in the data active = inhibition above about 40%;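 note: 0% = no compound tracer wells and 100% = peptide blocker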
An asterisk follows results filed as active; nt = no result given; ! = not active in a repeat.

SMILES	GLD-1 TGE inh	Mcl1 Bid PPI	MCL1-BIM inh	Mcl1-Noxa inh	BCLXL inh	Bim-Mcl-1
COC(=O)c1cc(NC(=O)Cn2c(=O)cnc3ccccc32)cc(C(=O)OC)c1	-3	62*	1	27	3	1
O=C(CN1C(=O)/C(=C\c2cccc(F)c2)Oc2ccccc21)N1CCN(c2ccccn2)CC1	2	54*	7	-12	2	-3
CC(C)C[C@H](NC(=O)N1c2ccccc2NC(=O)[C@@H]1C(C)C)C(=O)N1CCC[C@@H]1C(=O)O	-1	nt	1	nt	1	nt
CN(CCC1CCOCC1)C(=O)C1CCC(=O)N(CCc2cccc(F)c2)C1 (stereo not drawn)	6	nt	2	nt	2	nt
CC(C)SCC(=O)Nc1ncc2c(n1)-c1ccccc1CC2	7	-41	35	39	35*	-4
CC(Sc1nc(N2CCOCC2)c2c(c1C#N)CC(C)(C)OC2)C(=O)O (stereo not drawn)	-10	nt	-5	nt	31*	nt
O=C(O)c1ccc(O)cc1O	1	nt	3	nt	7	nt
COC(=O)/C(C(C)=O)=C(/C=C/C=C/N(C)C)N(C)C	7	-53	15	20	12	3
COc1ccc(C2(C(=O)Nc3ccc(C(=O)O)cc3)CCOCC2)cc1	4	59*	-2	-5	6	0
C=CCn1c(SCC(=O)c2[nH]c(C)c(C(=O)OC)c2C)nc2scc(-c3ccc(OC)c(OC)c3)c2c1=O	2	65*	-1	53*	1	-5
O=C(c1ccco1)N1CCN(C(c2ccc(Cl)cc2)c2nnnn2CC2CCCO2)CC1 (stereo not drawn)	6	55*	7	15	2	-6
Cc1cc(NC(=S)N(Cc2ccc(Br)cc2)Cc2ccc(C(=O)O)cc2)ccc1Cl	-2	-24	11	9	5	0
Cc1sc2nc3c(SC(C)C(=O)O)cc(C(=O)c4ccccc4O)cn3c(=O)c2c1C (stereo not drawn)	-5	-64	4	23	7	12
COCCCN1C(=O)C(=O)/C(=C(/O)c2ccc(S(=O)(=O)N3CCOCC3)cc2)C1c1ccc(C(C)C)cc1 (stereo not drawn)	16	nt	-2	nt	4	nt
O=C1COc2ccc(C(=O)COC(=O)c3cc(S(=O)(=O)N4CCOCC4)ccc3F)cc2N1	-8	nt	2	nt	60*	nt
Cc1cc(C(=O)COC(=O)c2ccc3c(c2)OCO3)c(C)n1CC1CCCO1 (stereo not drawn)	-1	-66	7	-8	9	-4
CC(=O)Nc1cccc(NC(=O)c2cccc(-c3ccc(O)cc3)c2)c1	-1	nt	4	nt	2	nt
CC(=O)Nc1ccc2nc(NC(=O)c3ccc([N+](=O)[O-])s3)sc2c1	4	18	18	73*	2	nt
O=C(NCCCN1CCCC1=O)c1ccc2c(c1)OCO2	1	62*	0	5	-7	0
O=C(O)Cn1cnc2c(=S)nc[nH]c21	1	99*	-3	9	4	nt
CN1CCN(c2nc(-c3cccnc3)nc3ccccc23)CC1	0	-11	3	50	1	0
Oc1ccccc1/C=N/c1c(-c2ccco2)nc2ccccn12	14	-17	23	35	24	-6
CC(C)(C)C(=O)Nc1ccc(N2CCCC2)cc1	-1	-55	11	56*	1	-1
CC(C)Cc1cc(-c2ccco2)c(C#N)c(N)n1	-2	-16	1	0	4	48*
O=C(CN1Cc2ccccc2C1=O)Nc1ccc2c(c1)OCCO2	6	nt	-4	nt	2	nt
SMILES	GLD-1 TGE inh	Mcl1 Bid PPI	MCL1-BIM inh	Mcl1-Noxa inh	BCLXL inh	Bim-Mcl-1
CC(=O)N1CCN(c2nc(-c3cccs3)nc3ccccc23)CC1	-5	-18	4	3	-1	0
CC1(C)CC(=O)C(C=NCCN2CCN(C(=O)c3ccccc3)CC2)=C(O)C1	8	-20	3	13	1	0
Cc1ccccc1-n1c(SCC(=O)Nc2ccccc2)nc2nc3c(cc2c1=O)CCCC3	-3	-19	0	18	5	0
CCOC(=O)c1c(NC(=O)CSc2nnc(C)s2)sc2c1CCN(C)C2	-115	18	-27	68*	-14	0
CCOc1ccc(NC(=O)C2Cc3ccccc3CN2S(=O)(=O)CC)cc1 (stereo not drawn)	6	-24	-5	4	0	1
COCC(=O)Nc1ncc(S(=O)(=O)c2ccc([N+](=O)[O-])cc2)s1	2	68*	5	0	8	-1
CC(=O)c1c(N=CN(C)C)nc(C)nc1-c1ccccc1	11	89*	3	11	6	0
Cc1ccc(NS(=O)(=O)c2cc3c4c(cccc4c2)C(=O)NC3=O)cc1C	11	6	27	21	31*	nt
CCO[C@@H]1OC(C(=O)O)=C[C@H](c2ccc3c(c2)OCO3)[C@H]1CCCO	13	0	-1	-16	1	0
Brc1ccccc1Cn1cnc2ccccc21	3	nt	10	nt	76*	nt
CCOc1ccc(CCN2CN(C3CCCCC3)CNC2=S)cc1OCC	4	-59	3	10	3	nt
CS(=O)(=O)NN1C(=O)c2ccccc2NC1c1ccccc1 (stereo not drawn)	3	-23	0	-4	7	43*
CCC(C)(NC(=O)c1ccccn1)C(=O)NC1CCCC1 (stereo not drawn)	-4	-12	5	-5	14	-1
O=[N+]([O-])c1ccc2nc(SCc3cn4ccccc4n3)[nH]c2c1	-3	-55	-6	-4	1	-5
COc1ccc2[nH]c3c(NCCN4CCCCC4)ncnc3c2c1	2	-10	4	33	-4	-1
CC(C)CC(=O)N1CCN(CC2CC=CCC2)CC1 (stereo not drawn)	6	57*	2	38	6	0
COc1ccc(NC(=O)CS(=O)(=O)c2cn(CC(=O)N3CCOCC3)c3ccccc23)cc1	1	-9	6	1	2	1
Cc1ccc(C)c(OC(C)C(=O)Nc2nccs2)c1 (stereo not drawn)	3	nt	7	nt	0	nt
COc1ccc(CN=C2NN=C(c3ccc(Cl)cc3)CS2)cc1	-14	-13	1	58*	2	-1
O=c1ccc2c(o1)/C(=C/C=C(Cl)Cl)CCC2	5	59*	8	49	0	0
COc1cccc(OCCCn2ccnc2)c1	-2	nt	5	nt	4	nt
Cc1c(OCC(F)(F)F)ccnc1CS(=O)c1nc2ccccc2[nH]1 (stereo not drawn)	5	5	33	70*!	16	-10
